Bioassay records: PubChem, National Center for Advancing Translational Sciences (NCATS)
Only some compounds are listed: those with a hit (about 19% of all), similar ones and a draw of the others.
TDP1 cell CPT: DT40-hTDP1 cell growth loss with CPT; chicken DT40 Tdp1-/-;hTDP1 cells + 20 nM CPT, ATP luminescence, 48 h; Potency, µM (highest dose often 46.2 µM), inactives show at the top dose activity change, negative = growth inhibition, most hits filed as inhibitors; 420,000 compounds, 12% hits; AID 686979; further: potency means the concentration at half of the fitted maximal effect; nearly all actives have a fitted effect of over 55% in size
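Chicken DT40 Tdp1-/- cells complemented with human TDP1, 400 cells/well, exposed to compounds plus 20 nM camptothecin for at least 48 h at 37 C; viability read as ATP content by CellTiter-Glo luminescence.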
DT40 TDP1 no CPT: qHTS for Inhibitors of human tyrosyl-DNA phosphodiesterase 1 (TDP1): qHTS in cells in absence of CPT; Potency, µM (top dose mostly 46.2 µM), inactives show at the top dose activity change, negative = growth inhibition, actives largely listed as inhibitors; 420,000 compounds, 15% hits; DT40 Tdp1-/- hTDP1 cells, no CPT, ATP luminescence, 48 h; further: potency means the concentration at half of the fitted maximal effect; nearly all actives have a fitted effect of over 55% in size
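Growth kinetics read by CellTiter-Glo luminescence after ≥48 hr at 37 °C. Cells: DT40 Tdp1-/- stably carrying human TDP1, 400 per well, compound exposure in the absence of CPT (DMSO vehicle).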
HT1080NT lethal: kills 2HG-producing HT-1080-NT fibrosarcoma cells; Potency, µM (highest dose often 46.1 µM), for inactives: top-dose activity, negative = less viability, most hits filed as cytotoxic; AID 686970; HT-1080-NT fibrosarcoma viability, CellTiter-Glo ATP luminescence, 48 h; 360,000 compounds, 1.6% hits;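 further: NT is the 2HG producing partner of a matched IDH1 knockdown line; potency means the concentration at half of the fitted maximal effect; 0% = DMSO-treated cells and -100% = media-only wells without cells; nearly all actives have a fitted effect of over 55% in size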
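Read-out is CellTiter-Glo luminescence after 10 minutes at room temperature, following 48 hours' compound treatment of HT-1080-NT cells (750 cells/well, RPMI, 5% FBS, 37 degrees C).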
HT1080 IDH1KD tx: HT-1080 IDH1 knockdown cell toxicity (counter line); HT-1080 IDH1 knockdown viability, ATP luminescence, 48 h; Potency, µM (titrated, usually from 46.1 µM), for the others: top-dose activity, negative = toxicity, hits mostly cytotoxic; 360,000 compounds, 2% hits; AID 686971;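 further: potency means the concentration at half of the fitted maximal effect; 0% = DMSO wells and -100% = cell-free medium wells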
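In this qHTS, HT-1080 cells depleted of IDH1 are exposed for 48 h at 37 °C to compound titrations. Toxicity is scored from CellTiter-Glo luminescence, with DMSO as full viability and medium alone as none.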
IL1B secr inh: inflammasome signaling inhibition, IL-1 beta readout. THP-1 LPS/ATP IL-1B secretion, AlphaLISA, 16 h; active compounds read low. activity change, % at 57.5 µM. 360,000 compounds, 4.7% hits. AID 743279; in the data active means activity change below about -50%; inconclusive means mostly about -30% to -49%
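THP-1 cells pretreated 1 hr with compounds (up to 57.5 uM final), then stimulated with LPS (250 ng/mL final) plus ATP (1.25 mM final); secreted IL-1B measured by AlphaLISA after 16 hr, decreased signal indicating inhibition.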
Active calls of the source: *; u = inconclusive; x = not tested or not shown; [ ] = another dose, or the depositor's remark. Unless noted, the call rests on the fitted dose curve; in most records, active means well fitted curve in the direction sought with a large enough effect; inconclusive means small, poorly fitted or top-dose-only effect, or another doubt; inactive means no such curve, though single readings can be large; an effect the other way counts as inactive or inconclusive. Unless noted, on the % scale 0 is the no-effect control and ±100 the full control effect.

SMILES	TDP1 cell CPT	DT40 TDP1 no CPT	HT1080NT lethal	HT1080 IDH1KD tx	IL1B secr inh
COc1ccc(N2CCN(C(=O)CN3c4cccc5cccc(c45)S3(=O)=O)CC2)cc1	u	u	0%[9.24 µM]	-11%	u
CCCCn1c(NC(=O)c2ccco2)c(S(=O)(=O)c2ccc(C)cc2)c2nc3ccccc3nc21	u	u	u	-18%	0
CC(C)N(CCNC(=O)c1ccc(CS(=O)(=O)c2c(Cl)cccc2Cl)o1)Cc1ccccc1	21µM*	u	-14%	-3%	-8
Cc1cc(NC(=O)c2ccccc2NS(=O)(=O)c2c(C)c(C)cc(C)c2C)no1	u	u	-9%	9%[9.24 µM]	24
Cc1ccc(S(=O)(=O)c2nc(S(C)(=O)=O)sc2N2CCCCC2C)cc1 (centres undefined)	u	u	u	u	-83*
CCN(c1cccc(C)c1)S(=O)(=O)c1ccc2c(c1)CCN2C(C)=O	u	16µM*	u	u	16
Cc1cc(C)nc(N/N=C/c2ccccc2)n1	-19%	-11%	8%	-1%	10
O=C(CC1(O)C(=O)N(C/C=C/c2ccccc2)c2ccccc21)c1ccccn1 (centres undefined)	1.3µM*	0.89µM*	u	10µM*	34
CCC12CC1(C(=O)OC)C(=O)N1CCc3c([nH]c4ccccc34)C12 (centres undefined)	1%	-13%	-1%	3%	-59*
Cc1ccc(NC(=O)Cn2c(-c3nonc3N)nc3ccccc32)c(Br)c1	-1%	u	x	x	x
CCOc1ccc2oc(=O)cc(CN3CCN(C(=O)c4cccc(Cl)c4)CC3)c2c1	-30%	u	x	x	x
CCc1cc[n+](/C(C(=S)Nc2cccc(C)c2)=C(/[O-])c2ccc(C)c([N+](=O)[O-])c2)cc1	16µM*	12µM*	-2%	4%	-26
CO[C@H]1CN(C)C(=O)c2ccc(NC(=O)C3CCC3)cc2OC[C@H](C)N(CC2CCCCC2)C[C@@H]1C	u	21µM*	u	u	15
O=C(Nc1ccc2c(c1)C(=O)OC2)c1ccc(F)cc1F	-1%	-7%	16%	23%	-9
C=C1C(=O)C23C(O)C1CCC2C12CCCC(C)(COC(C)=O)C1C(O)C3(O)OC2 (centres undefined)	1µM*	0.73µM*	8.2µM*	1.8µM*	0
Cc1ccc(Nc2nccc(N(C)c3ccc4c(C)n(C)nc4c3)n2)cc1S(N)(=O)=O	11µM*	13µM*	x	x	x
COC(=O)C1=NN(c2ccc(OC)cc2)C2C(=O)N(c3ccccc3OC)C(=O)C12 (centres undefined)	12%	0%	13%	2%	-8
COc1ccc(C(C)(O)c2nc(-c3ccc(OC)c(OC)c3)cs2)cc1 (centres undefined)	23µM*	u	-5%	-6%	-21
O=C1CC(c2cc(F)cc(F)c2)c2cc3c(cc2N1)OCO3 (centres undefined)	u	16µM*	x	x	x
Cc1csc(NC(=O)[C@@H](NC(=O)c2ccccc2)C(C)C)n1	u	8.2µM*	22%	21%	16
Cn1c(-c2ccccc2)cnc1NCc1ccc(-c2ccccc2)cc1	26µM*	u	-15%	-5%	16
CC(C)c1cc(C(F)(F)F)nc(NNc2nc(C(C)C)cc(C(F)(F)F)n2)n1	-24%	u	-9%	3%	-21
CN(c1ccc(F)cc1)S(=O)(=O)c1ccc(Cl)c(C(=O)NCC(c2ccco2)N2CCCCC2)c1 (centres undefined)	2.3µM*	2.3µM*	-4%	-7%	-19
O=C(NC(=S)Nc1ccccc1N1CCOCC1)c1sc2ccccc2c1Cl	-27%	u	1%	0%	9
Cc1ccc(-c2nnc(Nc3cccc(O)c3)c3ccccc23)cc1S(=O)(=O)NCC1CCCO1 (centres undefined)	u	23µM*	x	x	x
COc1ccc(-c2ccc3nnc(SCC(N)=O)n3n2)cc1	-11%	0%	0%	3%	-6
CCSc1nn(CC(=O)Nc2cccc(CC)c2)c(N)c1S(=O)(=O)c1ccccc1	u	15µM*	x	x	x
Cc1ccc2nc(N(CCN(C)C)C(=O)/C=C/c3cccs3)sc2c1	u	16µM*	-29%	u	u
CN(CC1CCCO1)S(=O)(=O)c1ccc(C(=O)NCc2ccccc2)cc1 (centres undefined)	u	u	-11%	3%	23
